Assay results from PubChem BioAssay AID434970 (Sanford-Burnham Center for Chemical Genomics, 2010).
Among all 11,000 compounds or so, about 310 (2.8%) were called active. Cut-off read from the data, not from the text of the source: active = activity change below about -85%; inactive = the rest. Shown is part of a subset that was picked to be rich in actives.

tested on: intestinal alkaline phosphatase [Mus musculus]; test: mouse intestinal phosphatase enzyme activation – biochemical, luminescence, single concentration, confirmation (AID 434970); conditions: purified mouse IAP, CDP-Star luminescence, 30 min, at 10 µM; activation factor: measured here: IAP activation factor, stronger effect = higher value; activity change, negative = activation: stronger effect = lower value

Q: How did the activation factor turn out when `CCCCN1CCc2c([nH]c3c(C)cccc23)C1=O` was run?
A: 1.06

Q: And the activity change, negative = activation?
A: -6.35% (inactive)

Q: Which activation factor does the source give for `CCC1CCC(NC(=O)Nc2cccc(OC)c2)CC1` (centres undefined) here?
A: 2.37

Q: And the activity change, negative = activation?
A: -137% (active)

Q: Which results are given for `C[C@H](CO)N1C[C@H](C)[C@@H](CN(C)S(=O)(=O)c2ccccc2)Oc2ccc(NC(=O)Nc3ccc4c(c3)OCO4)cc2C1=O`?
A: activation factor: 1.95; activity change, negative = activation: -94.6% (inactive)

Q: What does the source list for `COc1ccc(C(=O)CSc2nnnn2Cc2ccccc2)cc1`?
A: activation factor: 0.953; activity change, negative = activation: 4.7% (inactive)

Q: Which activation factor does the source give for `COc1ccc(N2CCN(C(=O)Nc3cccc(C(F)(F)F)c3)CC2)cc1` here?
A: 1.14

Q: And the activity change, negative = activation?
A: -14.2% (inactive)

Q: How did the activation factor turn out when `Cc1cccc(C)c1NC(=O)CS(=O)CC(=O)NC1CCCc2ccccc21` (centres undefined) was run?
A: 1.11

Q: And the activity change, negative = activation?
A: -11.2% (inactive)

Q: For `CC(C)N(C(=O)[C@H]1C[C@H](CC(=O)NCCC2=CCCCC2)C(=O)N2CCc3c([nH]c4ccc(Cl)cc34)[C@]12C)C(C)C`, which activation factor is on record?
A: 1.23

Q: What about the activity change, negative = activation of the same molecule?
A: -23.5% (inactive)

Q: Which results are given for `CCN(c1ccccc1)S(=O)(=O)c1ccc(NCC2COc3ccccc3O2)nc1` (centres undefined)?
A: activation factor: 1.29; activity change, negative = activation: -28.6% (inactive)

Q: Which activation factor does the source give for `CCC(C)NC(=O)Nc1ccc2c(c1)N(C)C(=O)c1ccccc1S2` (centres undefined) here?
A: 2

Q: What about the activity change, negative = activation of the same molecule?
A: -100% (active)

Q: What does the source list for `O=C(c1ccc(S(=O)(=O)N2CCCCC2)cc1)N1CCCc2ccccc21`?
A: activation factor: 0.98; activity change, negative = activation: 2.05% (inactive)

Q: With `Nc1c(C(=O)NCCc2ccccc2)nnn1Cc1ccc(Cl)cc1` as the molecule, how does the activation factor read?
A: 1.1

Q: What about the activity change, negative = activation of the same molecule?
A: -9.55% (inactive)

Q: `C#CCOCCOCCOCCNc1nc(N2CCN(C(=O)CCCCCCCCCCNC(=O)Cn3cc(C[C@@H](C)O)nn3)CC2)nc(N2CCN(C(=O)CCCCCCCCCCNC(=O)[C@@H](CCSC)n3cc(CCO)nn3)CC2)n1` was tested. Which activation factor did it give?
A: 1.97

Q: And the activity change, negative = activation?
A: -96.8% (active)

Q: What does the source list for `COc1ccc(OC)c(NC(=O)C(=O)/C=C(\O)c2cc(OC)ccc2OC)c1`?
A: activation factor: 0.905; activity change, negative = activation: 9.55% (inactive)

Q: How did the activation factor turn out when `COc1ccccc1C(CC(=O)Nc1ccc(C)c(C)c1)c1ccc(OC(C)C)cc1` (centres undefined) was run?
A: 2.06

Q: What about the activity change, negative = activation of the same molecule?
A: -106% (active)

Q: Which activation factor does the source give for `Cc1cccc(NC(=O)NCC2CCN(c3ccc(S(=O)(=O)N4CCOCC4)cc3)CC2)c1` here?
A: 2.56

Q: And the activity change, negative = activation?
A: -156% (active)

Q: For `Cc1cc(C)cc(NC(=O)NC2CCN(CC(=O)Nc3cccc(Cl)c3C)CC2)c1`, which activation factor is on record?
A: 1.68

Q: And the activity change, negative = activation?
A: -68.1% (inactive)

Q: For `O=C(NCc1ccc2c(c1)OCO2)c1cccnc1`, which activation factor is on record?
A: 1.13

Q: And the activity change, negative = activation?
A: -13% (inactive)

Q: Which activation factor does the source give for `O=C(Nc1cccnc1)Nc1cc(Cl)cc(Cl)c1` here?
A: 1.69

Q: And the activity change, negative = activation?
A: -68.7% (inactive)

Q: How did the activation factor turn out when `Cc1ccc(C)c(NS(=O)(=O)c2ccc3[nH]c(=O)oc3c2)c1` was run?
A: 0.111

Q: And the activity change, negative = activation?
A: 88.9% (inactive)

Q: Which results are given for `CCOC(=O)c1sc(NC(=O)Nc2cccc(Cl)c2)cc1C`?
A: activation factor: 1.83; activity change, negative = activation: -82.6% (inactive)

Q: `CC(NC(=O)Nc1ccc(Cl)cc1)c1ccc2c(c1)OCO2` (centres undefined) was tested. Which activation factor did it give?
A: 2.53

Q: And the activity change, negative = activation?
A: -153% (active)

Q: Which results are given for `CCOC(=O)c1ccc(NC(=S)NCCc2ccccc2F)cc1`?
A: activation factor: 1.3; activity change, negative = activation: -29.6% (inactive)

Q: With `O=C(OCn1nnc2ccccc2c1=O)C1CCN(S(=O)(=O)c2cccs2)CC1` as the molecule, how does the activation factor read?
A: 0.919

Q: What about the activity change, negative = activation of the same molecule?
A: 8.05% (inactive)

Q: Which activation factor does the source give for `Cn1ncc(Cl)c1C(=O)Nc1cccc(Cl)c1` here?
A: 1.01

Q: What about the activity change, negative = activation of the same molecule?
A: -1.1% (inactive)

Q: Which results are given for `COC(=O)c1ccc(S(=O)(=O)N2CCCCCC2)cc1`?
A: activation factor: 0.874; activity change, negative = activation: 12.6% (inactive)

Q: What does the source list for `CCCN=C1N(CC)C[C@@H]2[C@@H]3C(=O)N(Cc4ccccc4)C(=O)[C@@H]3[C@](Cc3ccccc3)(C(=O)OC)N12`?
A: activation factor: 1.07; activity change, negative = activation: -7.35% (inactive)

Q: For `COc1cc(OC)cc(C(=O)Nc2c(F)cccc2F)c1`, which activation factor is on record?
A: 1.02

Q: And the activity change, negative = activation?
A: -1.9% (inactive)

Q: Which results are given for `NC(=O)C1CCN(CC(=O)Nc2ccccn2)CC1`?
A: activation factor: 0.922; activity change, negative = activation: 7.8% (inactive)

Q: `CN1CCN(c2ccc(Cl)cc2NC(=O)c2ccc(S(=O)(=O)N3CCCCCC3)cc2)CC1` was tested. Which activation factor did it give?
A: 0.982

Q: What about the activity change, negative = activation of the same molecule?
A: 1.75% (inactive)

Q: What does the source list for `Cc1ccc(/C(N)=N/OC(=O)Oc2ccccc2)cc1`?
A: activation factor: 0.99; activity change, negative = activation: 1% (inactive)

Q: What does the source list for `CC(=O)c1ccc(NC(=O)Cn2nc(C)cc2C)cc1`?
A: activation factor: 0.948; activity change, negative = activation: 5.2% (inactive)

Q: How did the activation factor turn out when `O=C(NCc1ccc2c(c1)CCO2)Nc1cccc(C(F)(F)F)c1` was run?
A: 2.44

Q: And the activity change, negative = activation?
A: -144% (active)

Q: For `Cc1ccc(NC(=O)C2CC(=O)Nc3nc4ccccc4n32)c(C)c1` (centres undefined), which activation factor is on record?
A: 2.57

Q: What about the activity change, negative = activation of the same molecule?
A: -157% (active)

Q: Which activation factor does the source give for `COc1cc2c(cc1NC(=O)Nc1ccc(C)cc1)oc1ccccc12` here?
A: 1.18

Q: What about the activity change, negative = activation of the same molecule?
A: -18.4% (inactive)

Q: What does the source list for `O=C1OCCN1C(=O)[C@H]1[C@H](c2ccccc2)C(c2cccc(Cl)c2)=NN1c1ccccc1`?
A: activation factor: 1.01; activity change, negative = activation: -1.05% (inactive)

Q: `CCN(CC)CCCNC(=O)C1c2cc(OC)c(OC)cc2C(=O)N(C)C1c1cccs1` (centres undefined) was tested. Which activation factor did it give?
A: 1.04

Q: What about the activity change, negative = activation of the same molecule?
A: -4.25% (inactive)

Q: Which results are given for `N#C/C(=C1/CCCCCN1)c1nc2ccccc2[nH]1`?
A: activation factor: 1.08; activity change, negative = activation: -7.65% (inactive)

Q: Which results are given for `O=C(Nc1ccccc1)Nc1nc(-c2ccc(F)c(F)c2)cs1`?
A: activation factor: 1.75; activity change, negative = activation: -75.4% (inactive)

Q: Which results are given for `COc1ccc(Cl)cc1N1C(=O)[C@@H]2C(c3cccc(OC)c3OC)=NO[C@@H]2C1=O`?
A: activation factor: 1; activity change, negative = activation: 0.05% (inactive)

Q: With `CCOc1ccc(OCCCN(C)C)cc1` as the molecule, how does the activation factor read?
A: 0.976

Q: What about the activity change, negative = activation of the same molecule?
A: 2.4% (inactive)

Q: How did the activation factor turn out when `O=C(Nc1ccc(F)c(Cl)c1)Nc1csc2ccccc12` was run?
A: 2.15

Q: What about the activity change, negative = activation of the same molecule?
A: -115% (active)

Q: What does the source list for `O=C(Nc1ccccc1)Nc1ccc(-n2ccc(C(F)(F)F)n2)cc1`?
A: activation factor: 1.6; activity change, negative = activation: -60% (inactive)
